# Reference: PubChem BioAssay (NCATS)
# Where “and” joins values, the source holds several entries; their conditions need not be identical. Equal values may be shown once. Results filed as inconclusive are left out. Calls of active or inactive are those of the source. The call rests on the fitted dose curve; in most records, active means well fitted activation curve with a large enough effect; inconclusive means small, poorly fitted or top-dose-only effect; inactive means no such curve, though single readings can be large or run the other way. Positions of bridges follow the written chain, without caps; N, C: chain ends. Non-standard residues stand in square brackets, D forms with d. Residues, ends and D or L forms follow the SMILES beside them. *: point of attachment. X1 = CCC(C)C(N)C1=NC(C(=O)*)CS1; dOrn = NCCC[C@@H](N)C(=O)O
# Molecular target: Cellular tumor antigen p53 (Homo sapiens) (UniProt P04637)
# Sequence (P04637 whole entry, looked up): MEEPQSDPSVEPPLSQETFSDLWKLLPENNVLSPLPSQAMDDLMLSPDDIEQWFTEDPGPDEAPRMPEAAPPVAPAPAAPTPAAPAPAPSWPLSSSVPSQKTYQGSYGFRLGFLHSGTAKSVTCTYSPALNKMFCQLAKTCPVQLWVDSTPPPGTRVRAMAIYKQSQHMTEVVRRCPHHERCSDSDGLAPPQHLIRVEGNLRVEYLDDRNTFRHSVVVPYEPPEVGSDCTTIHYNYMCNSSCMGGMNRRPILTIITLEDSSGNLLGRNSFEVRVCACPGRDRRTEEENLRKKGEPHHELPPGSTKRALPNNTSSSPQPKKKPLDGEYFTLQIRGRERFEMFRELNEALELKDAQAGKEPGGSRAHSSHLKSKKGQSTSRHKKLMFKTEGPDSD
# Experiment: Primary qHTS for small molecule compounds that upregulate eGFP-tagged delta133p53alpha (in N-terminal) cells. (AID 2060322); further: nearly all actives have a fitted effect of over 75% in size;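 on activation: cells pre-induced with doxycycline then dosed without doxycycline; series mostly up to about 56 µM; 0% = DMSO vehicle and 100% = reference activator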
# Settings: NCI-H358 eGFP-delta133p53alpha fluorescence, 24 h; activation: stronger effect = higher value
# From the text: Assay Development and Screening Technology
# National Center for Advancing Translational Sciences (NCATS),
# National Institute of Health (NIH), Rockville, Maryland
# Cellular senescence (CS) is one of the hallmarks of aging and age-related diseases. Senescent cells are characterized by an irreversible growth arrest, an increase in senescence-associated beta-galactosidase (SA-beta-gal) activity and p16INK4a expression, an activation of the DNA damage response pathways, and the emergence of a senescence-associated secretory phenotype (SASP).
# Delta133p53alpha, a human/primate-specific p53 protein isoform, delays or inhibits the induction of CS and SASP in various types of human cells, including progeria-derived fibroblasts, primary normal astrocytes, and CD8+ T lymphocytes. Induction of delta133p53alpha with small molecule compounds may provide therapeutic opportunities for inhibition of senescence/SASP-associated pathologies in progeria syndromes, astrocyte-mediated neuroprotection in neurodegenerative diseases, and possibly prevention and treatment of a wider range of senescence- and aging-associated diseases.
# Here we report the development and validation of a cell-based quantitative high throughput screening (qHTS) assay in 1,536-well format. This qHTS assay uses the NCI-H358 cell line with doxycycline-inducible expression of enhanced green fluorescent protein (eGFP)-tagged delta133p53alpha, which allows efficient and highly quantitative measurement of the protein levels.
# PROTOCOL TABLE (as described by Inglese J, Shamu CE and Guy RK. 2007)
# SEQUENCE No. (e.g., 1, 2, 3, etc.); […] (e.g., Cells, Incubation, Reagent, etc.); VALUE; DESCRIPTION.
# 1; Cells; 4uL; 800 doxycycline treated cells / well in doxycycline-free media, 1536-well black, clear-bottom low base Aurora microplates.
# 2; Compounds; 23 nL; Kalypsis pin tool (Wako) equipped with 1536-well pin heads, 5-azacytidine positive control.
# 3; Incubation; 24 hr; 37C, 5% CO2; 95% relative humidity.
# 4; Aspiration; 1x; BioTek EL406 washer dispenser (Agilent).
# 5; Fixing; 3.5% paraformaldehyde, BioTek EL406 washer dispenser (Agilent).
# 6; Washing; 1x PBS; BioTek EL406 washer dispenser (Agilent).
# 7; Nuclei staining; 1:1000 dilution of Hoechst 33342 (Thermofisher), BioTek EL406 washer dispenser (Agilent).
# 8; Incubation; 20 min; in the dark at room temperature.
# 9; Washing; 2x, 1x PBS (ThermoFisher), BioTek EL406 washer dispenser (Agilent).
# 10; Reagent; 10 uL; 1x PBS per well, sealed with clear adhesive tape.
# NOTES (numbers refer to sequence numbers above).
# 1. NCI-H358 cells expressing eGFP-tagged delta133p53alpha were grown in T75 culture flasks and treated with doxycycline for 24h, at 10 ng/ml for eGFP-D133p53a cells (N-terminal cell) and 100 ng/ml for D133p53a-eGFP cells (C-terminal cells). Cells were trypsinized, counted using a Counted 3 Automated Cell Counter (Thermo Fisher), and diluted to a concentration of 200,000 cells/ml. A Multidrop Combi Reagent Dispenser (ThermoFisher) was used to dispense 800 cells/well in […] of doxycycline-free media, into 1536-well black/clear bottom low base plates (AuroraMicroplates).
# 2. After plating cells, 23 nl of compound library, DMSO vehicle control or positive control (5-azacytidine) were transferred by Pin Tool (Wako). The plate map layout was the same for each plate: (column 1) non-doxycycline treated cells + DMSO vehicle control; (column 2) doxycycline treated cells + DMSO vehicle control baseline; (column 3) doxycycline treated cells + positive control 57.5 uM final concentration 5-azacytidine; (column 4) doxycycline treated cells + serial dilution of 5-azacytidine, 16-point 1:2 titration spanning 1.8 nM to […] final concentration; (columns 5-48) doxycycline treated cells + titration of library compounds.
# 3. Cells were incubated at 37 °C, 5 % CO2, 95% RH with breathable metal lid for 24h.
# 4-10. […] After two washes, 10 ul of 1X PBS (Thermo Fisher) was dispensed to each well. Clear adhesive plate seals (VWR) were applied and plates stored at 4 °C.
# 11. […]
# Potency means the concentration at half of the fitted maximal effect.
SMILES,activation,Potency
NS(=O)(=O)c1cc2c(cc1Cl)NCNS2(=O)=O,-8.47% (inactive) and 26.3% (inactive) and -35.3% (inactive),
CC(=O)Nc1ccc(OCC(O)CNC(C)C)cc1 (stereo not given),-14.2% (inactive),
CN(C)CCc1c[nH]c2ccc(C[C@H]3COC(=O)N3)cc12,-0.837% (inactive) and -21.4% (inactive) and -11.5% (inactive),
C=C1CCC2C(C)(COC3OC(COC(=O)CC(=O)O)C(O)C(O)C3O)CCCC2(C)C1CCC1=CCOC1=O (stereo not given),8.4% (inactive),
CC(C)NC(=O)c1ccc(C#Cc2ccncc2)cn1,14.8% (inactive),
COc1cc(S(C)(=O)=O)ccc1Nc1nc2ccc(-c3ccc(NC(=O)[C@H](C)c4ccc(F)cc4)cc3)cn2n1,-11.7% (inactive),
CCCCCCN(CCCCCC)C(=O)Cc1c(-c2ccc(F)cc2)[nH]c2ccccc12,-10.8% (inactive),
c1ccc(OCc2ccc(CCCN3CCOCC3)cc2)cc1,-7.53% (inactive),
Oc1ccc([C@H]2COc3cc(O)ccc3C2)cc1,-10.5% (inactive),
COC(=O)CC(C)(O)CC(=O)OCc1ccc(O[C@@H]2O[C@H](CO)[C@@H](O)[C@H](O)[C@H]2O)cc1 (stereo not given in full),-5.34% (inactive),
COC1(CC(C)C)NC(=O)C(O)(Cc2ccccc2)NC1=O (stereo not given),-16.8% (inactive),
CN1CCN(CCC(=O)N2c3ccccc3Sc3ccc(C(F)(F)F)cc32)CC1,18.6% (inactive),
Cc1nc2n(c(=O)c1CCN1CCC(c3noc4cc(F)ccc34)CC1)CCC[C@H]2O,9.21% (inactive) and -6.21% (inactive),
CC(=O)NCCc1c[nH]c2ccc(O)cc12,10.8% (inactive),
Fc1ccc(-c2c3cccc(C(F)(F)F)c3nn2Cc2ccc(F)cc2Cl)cc1,-8.11% (inactive),
CC(=O)c1c(C)cc2cccc(O)c2c1O[C@@H]1O[C@H](CO)[C@@H](O)[C@H](O)[C@H]1O,-2.29% (inactive),
Cc1cc2c(c(=O)o1)C=C1CC[C@H]([C@H](C)Cn3cnc(=N)c4[nH]cnc43)C[C@@H]1O2,14.3% (inactive),
O=C(O)Cc1ccc2c(c1)C(=O)c1ccccc1CO2,7.34% (inactive),
C=C1C(=O)O[C@@H]2C[C@@]3(C)C[C@@H](O)C[C@H](C)C3=C[C@H]12,,23.9 µM (active)
CN1CCN(Cc2ccc(NC(=O)Cc3ccc(Oc4cc(NC(=O)C5CC5)ncn4)cc3)cc2C(F)(F)F)CC1,,6.75 µM (active)

SMILES,activation,Potency
C/C1=C\[C@H]2OC(=O)[C@@H](C)[C@@H]2CC/C(C(=O)O)=C/CC1,-5.34% (inactive),
C[C@@H]1C[C@H](O[C@@H]2O[C@H](CO[C@@H]3OC[C@](O)(CO)[C@H]3O)[C@@H](O)[C@H](O)[C@H]2O)CC(C)(C)[C@H]1/C=C/[C@@H](C)O,-29.5% (inactive),
O=C(Nc1ncc(-c2cc(C(F)F)nn2-c2c(Cl)cccc2Cl)s1)C1CC1,7.16% (inactive),
Cc1cccc(Oc2cnc(=O)[nH]c2)c1,-25% (inactive),
CC(=O)O[C@H]1C[C@@H]2CC[C@H]3[C@H]4C[C@H]([N+]5(C)CCCCC5)[C@@H](OC(C)=O)[C@@]4(C)CC[C@@H]3[C@@]2(C)C[C@H]1N1CCCCC1,-4.56% (inactive),
CCC(C)C(N)C1=NC(C(=O)N[C@@H](CC(C)C)C(=O)N[C@H](CCC(=O)O)C(=O)N[C@H](C(=O)N[C@H]2CCCCNC(=O)[C@H](CC(N)=O)NC(=O)[C@@H](CC(=O)O)NC(=O)[C@H](Cc3cnc[nH]3)NC(=O)[C@@H](Cc3ccccc3)NC(=O)[C@H]([C@@H](C)CC)NC(=O)[C@@H](CCCN)NC2=O)[C@@H](C)CC)CS1 (stereo not given in full) (X1-L[dE]IK[dOrn]I[dF]H[dD]N; lactam 4-C),-3.34% (inactive) and -0.955% (inactive),
C=CC(C)(C)C1(CC2NC(=O)C3CCCN3C2=O)C(=O)Nc2cc3c(cc21)C=CC(C)(C)O3 (stereo not given),6.87% (inactive),
CC[n+]1c(/C=C/C=C2/N(C)c3ccccc3C2(C)C)sc2ccccc21,-26.3% (inactive),
O=C(O)c1cccc(S(=O)(=O)N2CCc3ccccc3C2)c1,-7.64% (inactive),
CCN1CCN(Cc2ccc(Nc3ncc(F)c(-c4cc(F)c5nc(C)n(C(C)C)c5c4)n3)nc2)CC1,,12 µM (active)
COC(=O)C[C@H]1C(C)(C)[C@H](OC(=O)C(C)C)C2CC3=C4CC(=O)O[C@@H](c5ccoc5)[C@]4(C)CCC3[C@@]1(C)C2=O (stereo not given in full),11.6% (inactive),
C/C=C/C=C/C(CC(=O)O)Nc1ccc(C=O)cc1 (stereo not given),-13.7% (inactive),
OC[C@H]1O[C@@H](Oc2ccccc2)[C@H](O)[C@@H](O)[C@@H]1O,-0.893% (inactive),
COc1cc(CNC(=O)CCCC/C=C/C(C)C)ccc1O,-7.14% (inactive),
C=C1C[C@H](O)[C@@H](O)[C@@]2(C)C1[C@@H](O)[C@H]1OC(=O)C3[C@@H](C)[C@@H](O)[C@H](O)C2[C@]31C (stereo not given in full),0.763% (inactive),
CN1CCN(c2nc(-c3ccc(C(=O)NC4(C(=O)NCC#N)CCCCC4)cc3)cs2)CC1,-19.1% (inactive),
Cc1cc2c(cc1C1(c3ccc(C(=O)O)cn3)CC1)C(C)(C)CCC2(C)C,-11.7% (inactive) and 0.333% (inactive),
CCn1c(-c2nonc2N)nc2cnc(Oc3cccc(NC(=O)c4ccc(OCCN5CCOCC5)cc4)c3)cc21,-20.5% (inactive),
O=C(O)COc1nn(Cc2ccccc2)c2ccccc12,28.8% (inactive),
COc1cc2c(cc1OC)CC(=O)N(CCCN(C)C[C@H]1Cc3cc(OC)c(OC)cc31)CC2,-11.1% (inactive),
